Data as given in PubChem BioAssay (NCATS).
Results filed as inconclusive are left out. Entries that show only a call come without a potency. Calls of active or inactive are those of the source. Calls follow the shape of the dose curve; as a rule, active = well fitted cell-killing curve with a large enough effect; inconclusive = small, poorly fitted or top-dose-only effect, or effect the other way; inactive = no such curve, though single readings can be large or run the other way.

Assay: Quantitative High-Throughput drug screen in 47 multiple myeloma cell lines against the NCATS MIPE library collection: INA6_PLB cell viability assay (AID 1918965; also: nearly all actives have a fitted effect of over 55% in size)
Settings: INA6 myeloma viability, CellTiter-Glo ATP luminescence, 48 h; series mostly up to 45.8 µM
Summary of the method: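 We plated 500 myeloma cells per well, pinned in MIPE 4.0 compounds, and incubated for 48 hours at 37C. ATP was then quantified with CellTiter-Glo, with DMSO and media-only wells defining 100% and 0%.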
Potency is read from the fitted curve at half-maximal effect.

SMILES	Potency
Nc1cccc2c1C(=O)N(C1CCC(=O)NC1=O)C2=O (centres undefined)	4.18 µM (active)
CC(C)[C@H](CO)Nc1nc(Nc2cccc(Cl)c2)c2ncn(C(C)C)c2n1	18.7 µM (active)
N#Cc1cc(NC(=O)Nc2nnc(-c3ccncc3)s2)ccc1-c1cn[nH]c1	inactive
COc1cc(OC)c(NC(=O)Nc2cc(C)on2)cc1Cl	inactive
COC(=O)[C@@H]1[C@H]2C[C@@H]3c4[nH]c5ccccc5c4CCN3C[C@@H]2CC[C@@H]1O	inactive
COc1cc2c(cc1O)CCC1C2CC[C@@]2(C)C1CC[C@@H]2O (some centres undefined)	1.66 µM (active)
C#Cc1cccc(Nc2ncnc3cc(OCCOC)c(OCCO)cc23)c1	1.32 µM (active)
C[N+](C)([O-])CCNc1ccc(NCC[N+](C)(C)[O-])c2c1C(=O)c1c(O)ccc(O)c1C2=O	16.6 µM (active)
C=C1CCC2[C@](C)(CO)C(O)CC[C@]2(C)C1CC=C1C(=O)OCC1O (some centres undefined)	inactive
O=C1c2c(O)cccc2[C@@H]([C@@H]2O[C@H](CO)[C@@H](O)[C@H](O)[C@H]2O)c2cc(CO)cc(O)c21	inactive
C[C@@H]1C(=O)O[C@H]2CC34[C@H]5C[C@@H](C(C)(C)C)C36[C@H](OC(=O)[C@@H]6O)O[C@@]4(C(=O)O5)[C@]21O (some centres undefined)	inactive
CC(C)n1cnc2c(NCCc3ccc(O)cc3)nc(-c3csc4ccccc34)nc21	20.9 µM (active)
CCCNC(=O)[C@H]1O[C@H]1C(=O)N[C@H](C(=O)N1CCC[C@@H]1C(=O)OC)C(C)CC (some centres undefined)	16.6 µM (active)
CC(=O)O[C@H]1C[C@@H]2CC[C@H]3[C@H]4C[C@H]([N+]5(C)CCCCC5)[C@@H](OC(C)=O)[C@@]4(C)CC[C@@H]3[C@@]2(C)C[C@H]1[N+]1(C)CCCCC1	inactive
COc1cc(C(C)C)c(Oc2cnc(NC(CO)CO)nc2N)cc1I	inactive
CCN(CC)CCCCNc1ncc2c(n1)N(C)C(=O)N(c1c(Cl)c(OC)cc(OC)c1Cl)C2	11.8 µM (active)
Cc1cc(-c2nnc3n2CCCCC3)c(C)n1-c1ccccc1	inactive
O=S(=O)(O)CCSSCCS(=O)(=O)O	inactive
COc1cc(CCc2cc(NC(=O)c3ccc(N4C[C@@H](C)N[C@@H](C)C4)cc3)n[nH]2)cc(OC)c1	9.35 µM (active)
NC(=O)c1ncn([C@@H]2O[C@H](CO)[C@@H](O)[C@@H]2O)c1O	inactive

SMILES	Potency
CC(O)(C#Cc1ccc2c(c1)N(c1nc(N)ncc1Cl)CC2)c1nccs1 (centres undefined)	8.33 µM (active)
c1coc(CNc2ncnc3nc[nH]c23)c1	inactive
O=C(CN1C(=O)C2(CCCC2)NC[C@H]1c1cc(F)cc(F)c1)Nc1ccc2c(c1)C[C@@]1(C2)C(=O)Nc2ncccc21	inactive
CC(=O)N1CCN(c2ccc(OCc3nn(C)c(C)c3-c3cccc4c(CCCOc5cccc6ccccc56)c(C(=O)O)n(Cc5cccnc5)c34)cc2)CC1	0.0332 µM (active)
NC1=N[C@H]2[C@H](CS[C@H]2CCCCC(=O)O)N1	inactive
CC(=O)N[C@H]1[C@@H]([C@H](O)[C@H](O)CO)OC(C(=O)O)=C[C@@H]1N=C(N)N	inactive
C[C@H](CCC(=O)O)[C@H]1CC[C@H]2[C@@H]3[C@H](O)C[C@@H]4C[C@H](O)CC[C@]4(C)[C@@H]3CC[C@]12C	inactive
CN(C)CC(=O)N1CCC(c2ccc(NC(=O)c3ncc(C#N)[nH]3)c(C3=CCCCC3)c2)CC1	14.8 µM (active)
CNC(=O)c1cccc(-c2ccc3c(N4CCOC[C@H]4C)nc(N4CCOC[C@H]4C)nc3n2)c1	0.526 µM (active)
CON=C(C(=O)N[C@@H]1C(=O)N2C(C(=O)O)=C(CSC(=O)c3ccco3)CS[C@H]12)c1csc(N)n1	inactive
CC[C@H]1OC(=O)[C@H](C)[C@@H](O[C@H]2C[C@@](C)(OC)[C@@H](O)[C@H](C)O2)[C@H](C)[C@@H](O[C@@H]2O[C@H](C)C[C@H](N(C)C)[C@@H]2O)[C@](C)(OC)C[C@@H](C)C(=O)[C@H](C)[C@@H](O)[C@]1(C)O	inactive
COc1cc(C[C@@H](CO)[C@H](CO)Cc2ccc(O)c(OC)c2)ccc1O	1.18 µM (active)
COC(=O)[C@@H]1CC2=CC(=O)CC[C@]2(C)[C@@]23O[C@@H]2C[C@@]2(C)[C@H](CC[C@@]24CCC(=O)O4)[C@@H]13	inactive
C[C@@H](NCc1cc2ccccc2[nH]1)c1cccc2ccccc12	4.69 µM (active)
CC1=C(C(=O)Nc2cc3cn[nH]c3cc2F)C(c2ccc(Cl)cc2F)N=C(c2ccnc(Cl)c2)N1 (centres undefined)	10.5 µM (active)
C=C1C(=CC=C2CCC[C@]3(C)[C@@H]([C@H](C)CCCC(C)(C)O)CC[C@@H]23)C[C@@H](O)C[C@@H]1O	5.9 µM (active)
COC1=C(OC)C(=O)C(CC=C(C)CCC=C(C)CCC=C(C)CCC=C(C)CCC=C(C)CCC=C(C)CCC=C(C)CCC=C(C)CCC=C(C)CCC=C(C)C)=C(C)C1=O	inactive
C[C@H]1COc2c(N3CCN(C)CC3)c(F)cc3c(=O)c(C(=O)O)cn1c23	inactive
CC(=O)O[C@H]1C[C@@H]2CC[C@H]3[C@H]4C[C@H]([N+]5(C)CCCCC5)[C@@H](OC(C)=O)[C@@]4(C)CC[C@@H]3[C@@]2(C)C[C@H]1N1CCCCC1	inactive
